# Experimental data as given in publication PMC7862700, “An all-to-all approach to the identification of sequence-specific readers for epigenetic DNA modifications on cytosine”.
# What was measured:
# Test in all cases: DAPPL (digital affinity profiling via proximity ligation, sequencing); 10 mM Tris-HCl pH 7.5, 50 mM NaCl, 1 mM DTT, 4% glycerol, room temperature, 30 min; GST-TFs on glutathione beads, 16-mer random dsDNA library, 0.1% formaldehyde crosslink after washing; high values mean tight binding
# [1] = target: T1, FEV (Homo sapiens, UniProt Q99581 1-238); conditions: protein: recombinant; tags: N-terminal GST; dsDNA, one strand shown
# T1 sequence: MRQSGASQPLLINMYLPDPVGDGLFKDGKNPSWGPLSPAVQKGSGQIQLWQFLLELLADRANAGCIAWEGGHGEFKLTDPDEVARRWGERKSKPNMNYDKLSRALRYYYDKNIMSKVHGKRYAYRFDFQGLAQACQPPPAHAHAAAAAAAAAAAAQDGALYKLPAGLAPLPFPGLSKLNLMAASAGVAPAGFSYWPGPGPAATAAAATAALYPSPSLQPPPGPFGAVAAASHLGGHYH
# In short: (§1)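 Each value of binding signal is a hexamer's read frequency for a factor divided by the same hexamer's frequency in the tag-only sample. Barcoded, bead-captured GST fusions of human transcription factors made in yeast were pooled with that sample and incubated with 200 nmole of a random double-stranded 16-mer DNA library in Tris/NaCl/DTT/glycerol buffer at room temperature for 30 min. Washing, 0.1% formaldehyde crosslinking, proximity ligation, PCR and Illumina NextSeq500 sequencing followed.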
# [2] = target: ETV5 (Homo sapiens, UniProt P41161 1-510); conditions: protein: recombinant; tags: N-terminal GST; dsDNA, one strand shown
# In short: as §1
# [3] = target: HSF1 (Homo sapiens, UniProt Q00613 1-529); conditions: protein: recombinant; tags: N-terminal GST; chain copies: 3; dsDNA, one strand shown
# In short: as §1
# [4] = target: T2, SPIC (Homo sapiens, UniProt Q8N5J4 1-248); conditions: protein: recombinant; tags: N-terminal GST; dsDNA, one strand shown
# T2 sequence: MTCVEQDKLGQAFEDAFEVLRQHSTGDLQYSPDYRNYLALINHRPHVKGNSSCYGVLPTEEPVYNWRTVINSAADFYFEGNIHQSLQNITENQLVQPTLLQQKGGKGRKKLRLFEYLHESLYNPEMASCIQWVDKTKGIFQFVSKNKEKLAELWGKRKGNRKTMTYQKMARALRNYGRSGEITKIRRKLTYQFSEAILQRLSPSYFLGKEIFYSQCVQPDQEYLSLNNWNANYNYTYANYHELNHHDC
# In short: as §1
# [5] = target: ELF4 (Homo sapiens, UniProt Q99607 1-663); conditions: protein: recombinant; tags: N-terminal GST; dsDNA, one strand shown
# In short: as §1
# [6] = target: T3, ELK4 (Homo sapiens, UniProt P28324-2 1-405); conditions: protein: recombinant; tags: N-terminal GST; dsDNA, one strand shown
# T3 sequence: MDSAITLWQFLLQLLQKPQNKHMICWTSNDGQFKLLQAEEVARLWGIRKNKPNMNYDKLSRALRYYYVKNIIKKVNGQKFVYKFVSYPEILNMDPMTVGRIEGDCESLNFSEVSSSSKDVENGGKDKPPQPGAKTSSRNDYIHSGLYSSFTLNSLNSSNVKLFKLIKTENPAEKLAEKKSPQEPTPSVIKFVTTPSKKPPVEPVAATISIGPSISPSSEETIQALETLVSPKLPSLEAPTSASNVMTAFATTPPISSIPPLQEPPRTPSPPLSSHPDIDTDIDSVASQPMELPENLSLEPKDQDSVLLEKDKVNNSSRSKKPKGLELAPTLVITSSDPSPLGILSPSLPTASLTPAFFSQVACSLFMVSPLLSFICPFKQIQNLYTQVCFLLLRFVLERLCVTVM
# In short: as §1
# [7] = target: T4, ETV2 (Homo sapiens, UniProt O00321 1-342); conditions: protein: recombinant; tags: N-terminal GST; dsDNA, one strand shown
# T4 sequence: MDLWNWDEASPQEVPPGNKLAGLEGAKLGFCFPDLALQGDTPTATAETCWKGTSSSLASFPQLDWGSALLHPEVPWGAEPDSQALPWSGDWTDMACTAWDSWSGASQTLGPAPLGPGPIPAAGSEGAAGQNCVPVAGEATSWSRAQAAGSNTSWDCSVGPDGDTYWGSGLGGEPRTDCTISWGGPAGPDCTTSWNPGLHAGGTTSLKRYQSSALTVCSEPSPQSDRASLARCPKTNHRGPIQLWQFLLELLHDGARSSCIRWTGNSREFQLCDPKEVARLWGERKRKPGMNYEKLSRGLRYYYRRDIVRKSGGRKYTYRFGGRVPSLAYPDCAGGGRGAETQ
# In short: as §1
# [8] = target: T5, ELF3 (Homo sapiens, UniProt P78545 1-371); conditions: protein: recombinant; tags: N-terminal GST; dsDNA, one strand shown
# T5 sequence: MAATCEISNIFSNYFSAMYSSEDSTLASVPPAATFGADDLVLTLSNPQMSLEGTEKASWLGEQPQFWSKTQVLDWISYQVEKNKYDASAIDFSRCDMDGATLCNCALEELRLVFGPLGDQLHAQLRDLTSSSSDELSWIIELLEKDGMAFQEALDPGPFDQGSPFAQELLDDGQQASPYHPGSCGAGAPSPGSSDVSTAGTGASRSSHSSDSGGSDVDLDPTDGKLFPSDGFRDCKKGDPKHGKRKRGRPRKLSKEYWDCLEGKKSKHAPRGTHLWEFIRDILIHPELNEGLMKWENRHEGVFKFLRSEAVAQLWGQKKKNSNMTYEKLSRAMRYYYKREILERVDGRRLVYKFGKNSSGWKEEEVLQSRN
# In short: as §1
# [9] = target: CRX (Homo sapiens, UniProt O43186 1-299); conditions: protein: recombinant; tags: N-terminal GST; dsDNA, one strand shown
# In short: as §1
# [10] = target: ETV1 (Homo sapiens, UniProt P50549 1-477); conditions: protein: recombinant; tags: N-terminal GST; dsDNA, one strand shown
# In short: as §1
# [11] = target: T6, ERF (Homo sapiens, UniProt P50548 1-548); conditions: protein: recombinant; tags: N-terminal GST; dsDNA, one strand shown
# T6 sequence: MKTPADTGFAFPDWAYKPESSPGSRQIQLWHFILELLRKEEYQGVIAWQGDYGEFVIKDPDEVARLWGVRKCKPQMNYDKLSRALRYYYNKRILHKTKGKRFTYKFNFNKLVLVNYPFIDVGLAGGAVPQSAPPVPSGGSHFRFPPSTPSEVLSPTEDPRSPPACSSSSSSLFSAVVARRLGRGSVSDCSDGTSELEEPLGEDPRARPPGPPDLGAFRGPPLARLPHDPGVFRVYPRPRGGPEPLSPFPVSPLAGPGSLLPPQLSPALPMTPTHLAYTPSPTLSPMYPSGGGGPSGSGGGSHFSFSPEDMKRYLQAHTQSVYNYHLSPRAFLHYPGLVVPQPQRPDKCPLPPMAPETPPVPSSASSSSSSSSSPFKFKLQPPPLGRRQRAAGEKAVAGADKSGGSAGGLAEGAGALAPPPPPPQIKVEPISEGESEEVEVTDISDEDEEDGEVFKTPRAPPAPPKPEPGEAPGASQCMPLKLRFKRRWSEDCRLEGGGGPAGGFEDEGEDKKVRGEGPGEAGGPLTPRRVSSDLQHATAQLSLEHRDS
# In short: as §1
# [12] = target: T7, ETV3L (Homo sapiens, UniProt Q6ZN32 1-361); conditions: protein: recombinant; tags: N-terminal GST; dsDNA, one strand shown
# T7 sequence: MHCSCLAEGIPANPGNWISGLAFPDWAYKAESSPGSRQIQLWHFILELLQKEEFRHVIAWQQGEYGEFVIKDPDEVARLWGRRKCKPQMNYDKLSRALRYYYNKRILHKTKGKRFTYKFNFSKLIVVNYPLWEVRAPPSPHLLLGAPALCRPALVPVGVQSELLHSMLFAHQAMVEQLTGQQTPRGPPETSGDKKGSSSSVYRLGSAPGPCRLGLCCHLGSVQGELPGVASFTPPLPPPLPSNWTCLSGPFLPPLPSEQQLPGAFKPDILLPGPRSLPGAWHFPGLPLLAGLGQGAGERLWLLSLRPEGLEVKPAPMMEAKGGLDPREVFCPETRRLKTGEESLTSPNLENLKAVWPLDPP
# In short: as §1
# [13] = target: T8, ETS2 (Homo sapiens, UniProt P15036 1-469); conditions: protein: recombinant; tags: N-terminal GST; dsDNA, one strand shown
# T8 sequence: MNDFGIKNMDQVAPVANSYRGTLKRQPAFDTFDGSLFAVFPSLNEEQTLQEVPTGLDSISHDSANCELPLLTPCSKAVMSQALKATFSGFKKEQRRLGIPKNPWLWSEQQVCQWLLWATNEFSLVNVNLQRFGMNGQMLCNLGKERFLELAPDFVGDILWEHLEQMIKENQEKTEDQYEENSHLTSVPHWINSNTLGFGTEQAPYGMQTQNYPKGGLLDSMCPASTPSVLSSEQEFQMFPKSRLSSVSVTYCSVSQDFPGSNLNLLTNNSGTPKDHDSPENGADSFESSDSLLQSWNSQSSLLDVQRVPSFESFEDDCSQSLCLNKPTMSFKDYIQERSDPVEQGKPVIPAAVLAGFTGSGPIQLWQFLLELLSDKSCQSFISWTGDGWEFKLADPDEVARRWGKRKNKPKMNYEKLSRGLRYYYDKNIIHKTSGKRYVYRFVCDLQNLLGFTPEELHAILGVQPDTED
# In short: as §1
# [14] = target: T9, SPDEF (Homo sapiens, UniProt O95238 1-335); conditions: protein: recombinant; tags: N-terminal GST; dsDNA, one strand shown
# T9 sequence: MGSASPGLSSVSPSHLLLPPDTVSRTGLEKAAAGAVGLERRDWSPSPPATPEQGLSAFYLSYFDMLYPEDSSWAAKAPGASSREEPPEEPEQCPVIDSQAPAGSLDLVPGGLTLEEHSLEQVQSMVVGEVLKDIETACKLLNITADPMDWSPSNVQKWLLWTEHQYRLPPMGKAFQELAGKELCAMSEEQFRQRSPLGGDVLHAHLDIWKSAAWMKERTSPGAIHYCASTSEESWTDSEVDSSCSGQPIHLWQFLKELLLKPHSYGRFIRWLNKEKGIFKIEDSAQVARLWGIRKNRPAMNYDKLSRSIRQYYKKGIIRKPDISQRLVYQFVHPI
# In short: as §1
# [15] = target: T10, ETV7 (Homo sapiens, UniProt Q9Y603 1-341); conditions: protein: recombinant; tags: N-terminal GST; dsDNA, one strand shown
# T10 sequence: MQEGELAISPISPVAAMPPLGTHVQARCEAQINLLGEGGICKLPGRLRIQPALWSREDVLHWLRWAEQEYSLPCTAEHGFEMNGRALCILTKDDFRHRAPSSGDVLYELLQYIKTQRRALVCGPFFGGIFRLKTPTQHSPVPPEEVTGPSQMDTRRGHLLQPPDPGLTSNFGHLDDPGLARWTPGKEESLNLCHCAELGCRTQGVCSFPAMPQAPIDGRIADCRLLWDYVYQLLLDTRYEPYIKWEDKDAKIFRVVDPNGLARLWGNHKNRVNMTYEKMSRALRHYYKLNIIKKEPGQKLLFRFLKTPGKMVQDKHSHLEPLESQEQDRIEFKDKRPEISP
# In short: as §1
# [16] = target: T11, ELF5 (Homo sapiens, UniProt Q9UKW6-2 1-255); conditions: protein: recombinant; tags: N-terminal GST; dsDNA, one strand shown
# T11 sequence: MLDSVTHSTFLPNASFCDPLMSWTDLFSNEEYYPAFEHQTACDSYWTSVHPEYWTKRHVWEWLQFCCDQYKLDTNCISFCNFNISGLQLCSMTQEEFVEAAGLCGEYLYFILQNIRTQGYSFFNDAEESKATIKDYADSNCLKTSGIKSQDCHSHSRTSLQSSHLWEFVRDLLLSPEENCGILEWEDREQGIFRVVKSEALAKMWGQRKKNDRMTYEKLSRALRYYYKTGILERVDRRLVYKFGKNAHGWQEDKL
# In short: as §1
# [17] = target: T12, ETV3 (Homo sapiens, UniProt P41162-2 1-143); conditions: protein: recombinant; tags: N-terminal GST; dsDNA, one strand shown
# T12 sequence: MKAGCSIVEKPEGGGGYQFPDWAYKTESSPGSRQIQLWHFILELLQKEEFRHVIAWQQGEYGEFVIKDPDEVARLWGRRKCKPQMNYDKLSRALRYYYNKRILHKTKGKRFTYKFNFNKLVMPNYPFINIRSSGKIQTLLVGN
# In short: as §1
# [18] = target: ETV6 (Homo sapiens, UniProt P41212 1-452); conditions: protein: recombinant; tags: N-terminal GST; dsDNA, one strand shown
# In short: as §1
# Sequence of ETV1 (P50549 whole entry): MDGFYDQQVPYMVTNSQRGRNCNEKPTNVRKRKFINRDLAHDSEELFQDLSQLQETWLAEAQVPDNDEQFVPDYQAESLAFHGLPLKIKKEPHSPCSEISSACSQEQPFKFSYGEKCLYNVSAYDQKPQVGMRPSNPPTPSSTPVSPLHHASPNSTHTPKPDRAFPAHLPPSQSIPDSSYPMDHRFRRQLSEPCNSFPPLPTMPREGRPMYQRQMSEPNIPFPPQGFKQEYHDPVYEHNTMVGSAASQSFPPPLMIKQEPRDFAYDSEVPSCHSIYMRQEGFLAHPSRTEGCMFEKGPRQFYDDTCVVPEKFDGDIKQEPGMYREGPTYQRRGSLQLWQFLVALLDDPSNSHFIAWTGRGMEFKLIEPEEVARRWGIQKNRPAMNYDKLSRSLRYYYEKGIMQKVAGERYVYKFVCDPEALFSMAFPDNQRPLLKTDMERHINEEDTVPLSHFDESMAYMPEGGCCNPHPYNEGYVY
# Sequence of ELF4 (Q99607 whole entry): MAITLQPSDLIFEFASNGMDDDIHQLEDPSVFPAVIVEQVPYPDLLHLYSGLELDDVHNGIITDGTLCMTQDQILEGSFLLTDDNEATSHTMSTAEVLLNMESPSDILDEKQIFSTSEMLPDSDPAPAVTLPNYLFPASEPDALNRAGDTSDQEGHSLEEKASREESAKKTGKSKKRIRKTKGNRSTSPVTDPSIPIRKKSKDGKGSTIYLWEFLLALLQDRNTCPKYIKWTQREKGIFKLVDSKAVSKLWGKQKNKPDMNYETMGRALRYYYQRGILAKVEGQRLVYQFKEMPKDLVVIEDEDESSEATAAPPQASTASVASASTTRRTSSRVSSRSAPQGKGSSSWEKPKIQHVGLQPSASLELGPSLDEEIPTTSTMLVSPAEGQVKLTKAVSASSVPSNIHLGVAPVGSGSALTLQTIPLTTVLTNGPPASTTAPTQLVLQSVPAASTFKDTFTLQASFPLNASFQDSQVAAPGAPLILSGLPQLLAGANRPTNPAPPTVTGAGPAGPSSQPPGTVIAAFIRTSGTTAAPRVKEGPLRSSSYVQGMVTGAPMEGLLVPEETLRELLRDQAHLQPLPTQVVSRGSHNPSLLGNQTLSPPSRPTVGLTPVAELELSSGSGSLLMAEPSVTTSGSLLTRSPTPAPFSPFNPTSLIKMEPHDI
# Sequence of HSF1 (Q00613 whole entry): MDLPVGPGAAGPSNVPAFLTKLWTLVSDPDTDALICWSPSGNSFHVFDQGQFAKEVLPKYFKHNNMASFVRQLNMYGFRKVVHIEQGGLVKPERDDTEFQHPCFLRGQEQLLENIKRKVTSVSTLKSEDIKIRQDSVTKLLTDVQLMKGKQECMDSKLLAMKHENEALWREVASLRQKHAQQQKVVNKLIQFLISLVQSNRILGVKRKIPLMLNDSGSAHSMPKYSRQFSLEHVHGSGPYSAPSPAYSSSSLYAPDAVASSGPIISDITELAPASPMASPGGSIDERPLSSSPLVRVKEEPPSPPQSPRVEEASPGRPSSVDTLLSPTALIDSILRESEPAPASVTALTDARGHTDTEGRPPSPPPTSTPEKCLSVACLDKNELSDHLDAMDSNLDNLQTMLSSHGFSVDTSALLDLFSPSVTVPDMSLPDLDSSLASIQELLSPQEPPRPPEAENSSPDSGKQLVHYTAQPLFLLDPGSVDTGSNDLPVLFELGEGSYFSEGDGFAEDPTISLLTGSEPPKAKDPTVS
# Sequence of ETV5 (P41161 whole entry): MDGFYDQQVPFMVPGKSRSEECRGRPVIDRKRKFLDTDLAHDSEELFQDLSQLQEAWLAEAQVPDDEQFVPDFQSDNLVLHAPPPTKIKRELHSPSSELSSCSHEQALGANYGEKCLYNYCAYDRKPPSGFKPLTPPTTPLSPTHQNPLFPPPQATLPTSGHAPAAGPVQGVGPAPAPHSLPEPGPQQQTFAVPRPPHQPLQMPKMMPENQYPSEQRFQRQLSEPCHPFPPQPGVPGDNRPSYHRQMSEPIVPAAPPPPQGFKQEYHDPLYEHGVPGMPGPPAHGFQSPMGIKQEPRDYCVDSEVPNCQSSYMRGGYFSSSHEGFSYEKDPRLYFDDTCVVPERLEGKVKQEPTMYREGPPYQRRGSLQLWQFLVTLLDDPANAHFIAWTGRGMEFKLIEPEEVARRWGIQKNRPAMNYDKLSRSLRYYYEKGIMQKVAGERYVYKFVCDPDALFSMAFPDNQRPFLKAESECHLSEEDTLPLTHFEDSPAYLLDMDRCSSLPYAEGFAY
# Sequence of CRX (O43186 whole entry): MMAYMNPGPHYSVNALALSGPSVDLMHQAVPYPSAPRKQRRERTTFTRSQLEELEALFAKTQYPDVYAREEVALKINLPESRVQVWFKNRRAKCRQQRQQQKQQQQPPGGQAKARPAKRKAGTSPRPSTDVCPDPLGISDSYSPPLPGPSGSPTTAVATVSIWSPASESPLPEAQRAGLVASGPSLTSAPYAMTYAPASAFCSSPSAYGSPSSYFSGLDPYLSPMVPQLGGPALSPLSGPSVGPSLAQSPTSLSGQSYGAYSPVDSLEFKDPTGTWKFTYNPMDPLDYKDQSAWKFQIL
# Sequence of ETV6 (P41212 whole entry): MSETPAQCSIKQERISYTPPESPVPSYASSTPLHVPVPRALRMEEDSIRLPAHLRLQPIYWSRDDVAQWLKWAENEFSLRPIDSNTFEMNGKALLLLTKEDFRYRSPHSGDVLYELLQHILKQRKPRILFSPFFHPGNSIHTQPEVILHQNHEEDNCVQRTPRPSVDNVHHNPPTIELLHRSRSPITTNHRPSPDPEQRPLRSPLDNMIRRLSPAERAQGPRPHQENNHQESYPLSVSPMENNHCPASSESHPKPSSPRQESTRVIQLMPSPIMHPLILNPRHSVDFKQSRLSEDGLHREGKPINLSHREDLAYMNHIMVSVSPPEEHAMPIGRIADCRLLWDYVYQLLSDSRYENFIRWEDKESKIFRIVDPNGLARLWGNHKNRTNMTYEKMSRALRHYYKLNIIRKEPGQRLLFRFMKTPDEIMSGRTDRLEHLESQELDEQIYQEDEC
sequence,measurement,setting,value
TTATGT,binding signal,[1],"1.15 fold enrichment (6-mer frequency, TF over GST control)"
same,binding signal,[2],"1.38 fold enrichment (6-mer frequency, TF over GST control)"
same,binding signal,[3],"1.63 fold enrichment (6-mer frequency, TF over GST control)"
same,binding signal,[4],"1.17 fold enrichment (6-mer frequency, TF over GST control)"
same,binding signal,[5],"1.38 fold enrichment (6-mer frequency, TF over GST control)"
same,binding signal,[6],"1.38 fold enrichment (6-mer frequency, TF over GST control)"
same,binding signal,[7],"1.13 fold enrichment (6-mer frequency, TF over GST control)"
same,binding signal,[8],"1.41 fold enrichment (6-mer frequency, TF over GST control)"
same,binding signal,[9],"2.24 fold enrichment (6-mer frequency, TF over GST control)"
same,binding signal,[10],"1.29 fold enrichment (6-mer frequency, TF over GST control)"
same,binding signal,[11],"1.29 fold enrichment (6-mer frequency, TF over GST control)"
same,binding signal,[12],"1.26 fold enrichment (6-mer frequency, TF over GST control)"
same,binding signal,[13],"1.3 fold enrichment (6-mer frequency, TF over GST control)"
same,binding signal,[14],"1.36 fold enrichment (6-mer frequency, TF over GST control)"
same,binding signal,[15],"1.3 fold enrichment (6-mer frequency, TF over GST control)"
same,binding signal,[16],"1.23 fold enrichment (6-mer frequency, TF over GST control)"
same,binding signal,[17],"1.34 fold enrichment (6-mer frequency, TF over GST control)"
same,binding signal,[18],"1.43 fold enrichment (6-mer frequency, TF over GST control)"
